EBV gp42 block: inhibitors of Epstein-Barr virus glycoprotein 42; Q1HVG2; Fluorescence polarization binding assay, mP read-out; inhibition, % (tested at 21.74 µM); actives 0.42% (n = 220,000); in the data active = inhibition above about 50%
LANA DNA inh: KSHV C-LANA DNA binding inhibition | MBP-C-LANA/FAM-LBS DNA binding, fluorescence polarization | inhibition, % at 9 µM | actives 0.078% (n = 340,000);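 active = highest replicate inhibition at or above 60% at 9 µM, even if other replicates fall short; inactive = all replicates below 60% inhibition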;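 note: 0% = neutral control wells and 100% = 4 µM acridine orange control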
LANA-H2B inh: blocks KSHV LANA binding to histone H2A/H2B; inhibition, % (concentration not given with the values); Q9QR71; cell-free LANA-H2A/H2B peptide, fluorescence polarization; actives 0.6% (n = 320,000); in the data active = inhibition mostly above about 10%, no sharp cut-off; inactive = mostly below about 6.7%
GLD-1 TGE inh: GLD-1-TGE RNA interaction inhibition (C. elegans) | actives 0.44% (n = 320,000) | inhibition, % at 5.96 µM | purified GLD-1 + fluorescein TGE RNA, fluorescence polarization | AID 2280;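 active = percent inhibition above a per-plate cutoff, the plate mean of test compounds plus 3 SD, cut at about 30% in these data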;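 note: 0% = DMSO wells with GLD-1 and probe and 100% = wells lacking GLD-1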
Keap1 Nrf2 FP: disrupts human Keap1 binding to Nrf2 peptide; Q14145; AID 504523; actives 0.15% (n = 340,000); inhibition, % at 9.4 µM; Keap1 Kelch-Nrf2 peptide fluorescence polarization, 1536-well; in the data active = inhibition above about 12%;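 note: human Keap1 Kelch domain with fluorescein labeled Nrf2 9mer peptide probe; 0% = neutral control wells and 100% = peptide positive control; higher means more block of Keap1 binding to Nrf2 peptide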
Target sequence (Q14145 whole entry, looked up, the tested form may be a part): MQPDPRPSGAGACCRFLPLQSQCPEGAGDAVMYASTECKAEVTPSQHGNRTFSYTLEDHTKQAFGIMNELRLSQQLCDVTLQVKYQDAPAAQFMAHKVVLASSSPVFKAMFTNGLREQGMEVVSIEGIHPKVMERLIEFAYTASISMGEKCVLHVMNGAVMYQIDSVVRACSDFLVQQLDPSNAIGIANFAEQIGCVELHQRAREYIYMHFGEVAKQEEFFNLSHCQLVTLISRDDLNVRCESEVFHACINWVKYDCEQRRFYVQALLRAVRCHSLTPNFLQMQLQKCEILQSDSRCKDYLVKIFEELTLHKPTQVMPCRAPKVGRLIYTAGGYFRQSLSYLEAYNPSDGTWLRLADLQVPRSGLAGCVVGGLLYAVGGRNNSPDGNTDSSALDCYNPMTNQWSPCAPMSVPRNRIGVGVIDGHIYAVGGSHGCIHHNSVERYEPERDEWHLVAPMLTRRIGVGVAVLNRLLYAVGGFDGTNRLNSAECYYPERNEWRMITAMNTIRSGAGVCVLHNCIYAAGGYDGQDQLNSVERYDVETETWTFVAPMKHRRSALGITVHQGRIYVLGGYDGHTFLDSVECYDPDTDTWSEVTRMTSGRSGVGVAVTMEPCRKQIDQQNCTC
E coli Lon inh: inhibitors of E. coli Lon protease; purified E. coli Lon protease, fluorescence polarization; actives 0.42% (n = 360,000); AID 602123; P0A9M0; inhibition, % at 7.94 µM; in the data active = inhibition above about 13%, passing the limit was not always enough;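 note: 0% = enzyme with probe and DMSO and 100% = no enzyme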
Numbers without * were called inactive; ! = not active in a repeat. This is a sample that favours compounds with a hit; in the whole collection about 1.5% have one here.

N#Cc1ccc(Cn2cc(C=O)c3ccccc32)cc1 was read as LANA DNA inh -3, LANA-H2B inh 2, GLD-1 TGE inh 7, Keap1 Nrf2 FP -1 and E coli Lon inh -4.
`N#Cc1cc2c(nc1SCC(=O)Nc1cc(Cl)ccc1Cl)C1CCN2CC1` gave EBV gp42 block -14, LANA DNA inh 0, LANA-H2B inh 0, GLD-1 TGE inh 3, Keap1 Nrf2 FP -3 and E coli Lon inh -13.
For C=CC1CN2CCC1CC2[C@@H](OC(=O)c1ccc(OC)cc1)c1ccnc2ccccc12 (stereo not given in full) the results were EBV gp42 block -3, LANA DNA inh -1, LANA-H2B inh 32*, GLD-1 TGE inh 5, Keap1 Nrf2 FP 2 and E coli Lon inh 15.
For Cn1cc(C=C(C#N)C#N)c2ccccc21 the results were EBV gp42 block 43, LANA DNA inh 56, LANA-H2B inh active, GLD-1 TGE inh 1, Keap1 Nrf2 FP 53* and E coli Lon inh -37.
`CCC(=NCCCN(C)C)c1c(O)n(-c2ccc(OC)cc2)c(=O)[nH]c1=O` gave EBV gp42 block -3, LANA DNA inh -1, LANA-H2B inh 0, GLD-1 TGE inh -2, Keap1 Nrf2 FP -5 and E coli Lon inh -9.
`C1CCC(NC2CCCCC2)CC1` gave LANA DNA inh 0, LANA-H2B inh 141*, GLD-1 TGE inh -2, Keap1 Nrf2 FP -4 and E coli Lon inh -2.
`C[C@]12CCC(=O)C=C1CC[C@@H]1[C@@H]2CC[C@]2(C)C(=O)CC[C@@H]12` gave EBV gp42 block -6, LANA DNA inh 0, LANA-H2B inh 16*!, GLD-1 TGE inh 9, Keap1 Nrf2 FP -4 and E coli Lon inh -5.
O=C1NC(=O)N(Cc2ccco2)C(=O)/C1=C/c1ccc(-c2cccc([N+](=O)[O-])c2)o1 was read as EBV gp42 block 91*, LANA DNA inh 7, LANA-H2B inh 6, GLD-1 TGE inh -4, Keap1 Nrf2 FP 2 and E coli Lon inh -13.
`CCN1/C(=C\C=C\C2=[N+](CC)c3ccccc3C2(C)C)C(C)(C)c2ccccc21` gave EBV gp42 block 7, LANA DNA inh -43, LANA-H2B inh -215, GLD-1 TGE inh active, Keap1 Nrf2 FP -372 and E coli Lon inh active.
O=C1NC(=S)NC(=O)C1=Cc1ccc2c(c1)CCN2CCCCl was read as EBV gp42 block 71*, LANA-H2B inh -2, GLD-1 TGE inh 4 and E coli Lon inh -11.
`Cc1cc(=O)[nH]c(CCl)n1` gave EBV gp42 block 3, LANA DNA inh 0, LANA-H2B inh 1, GLD-1 TGE inh 0, Keap1 Nrf2 FP -2 and E coli Lon inh -7.
`Cc1ccc(N2C(=O)/C(=C/c3ccc(CN(CCC#N)S(C)(=O)=O)o3)C(=O)NC2=S)cc1` gave EBV gp42 block -33, LANA DNA inh 16, LANA-H2B inh -4, GLD-1 TGE inh 14, Keap1 Nrf2 FP 0 and E coli Lon inh -35.
Screening O=C(c1ccc2c(=O)n(Cc3ccc4c(c3)OCO4)c(=S)[nH]c2c1)N1CCC2(CC1)OCCO2 returned EBV gp42 block -5, LANA DNA inh 0, LANA-H2B inh 57*, GLD-1 TGE inh 4, Keap1 Nrf2 FP -3 and E coli Lon inh 5.
Screening CCC1C=CC=CC[C@H](C)[C@@H](O)[C@](C)(O)C(=O)[C@@H](C)[C@H](O)[C@@H](C)C(=O)[C@H](C)[C@@H](O)[C@H](C)C=CC(=O)OC2[C@@H](C)C(CC1)OC1(CC[C@@H](C)C(C[C@H](C)O)O1)[C@@H]2C (stereo not given in full) returned LANA-H2B inh -3 and GLD-1 TGE inh 8.
CCOC(=O)C1=C(N)Oc2cc(C)oc(=O)c2C12C(=O)N1c3c(cccc32)C(C)CC1(C)C (stereo not given) was read as EBV gp42 block -11, LANA DNA inh -2, LANA-H2B inh 33*, GLD-1 TGE inh 5, Keap1 Nrf2 FP 1 and E coli Lon inh 0.
Screening C=CCn1c(O)c(/C=C2/C=CC=N2)c(=O)[nH]c1=O returned EBV gp42 block -34, LANA DNA inh 2, LANA-H2B inh 6, GLD-1 TGE inh 13, Keap1 Nrf2 FP -5 and E coli Lon inh -5.
`Cc1ccc(/C=C2/Sc3ccc(C(=O)N4CCC5(CC4)OCCO5)cc3NC2=O)cc1` gave LANA DNA inh 12, LANA-H2B inh 7, GLD-1 TGE inh 75*, Keap1 Nrf2 FP 0 and E coli Lon inh 17.
For CCOC(=O)c1c(N)n(Cc2ccco2)c2nc3ccccc3nc12 the results were EBV gp42 block 6, LANA DNA inh 5, LANA-H2B inh -6, GLD-1 TGE inh 62*, Keap1 Nrf2 FP -4 and E coli Lon inh 5.
CCCc1nc2ccccc2c(=O)n1-c1ccc(OC)cc1 was read as EBV gp42 block -19, LANA DNA inh 0, LANA-H2B inh 0, GLD-1 TGE inh 0, Keap1 Nrf2 FP 0 and E coli Lon inh 3.
Screening C[N+]1(C)C2CC(OC(=O)C(CO)c3ccccc3)CC1C1OC12 (stereo not given) returned LANA DNA inh -2, LANA-H2B inh 0, GLD-1 TGE inh 5, Keap1 Nrf2 FP -5 and E coli Lon inh 0.
Screening Cc1ccccc1N1C(=O)NC(=O)/C(=C\c2ccc3c(c2)CCCN3Cc2ccccc2)C1=O returned EBV gp42 block 171*, LANA DNA inh 1, LANA-H2B inh -7, GLD-1 TGE inh -1, Keap1 Nrf2 FP -11 and E coli Lon inh -14.
`CN1C(=O)c2ccccc2Sc2ccc(C(=O)N3CCC4(CC3)OCCO4)cc21` gave EBV gp42 block 2, LANA DNA inh 2, LANA-H2B inh 3, GLD-1 TGE inh 1, Keap1 Nrf2 FP -1 and E coli Lon inh 1.
Screening COC(=O)CC(=O)c1ccc2c(c1)OCO2 returned LANA DNA inh 1, LANA-H2B inh 5, GLD-1 TGE inh 0, Keap1 Nrf2 FP -6 and E coli Lon inh 4.
`O=c1[nH]c(=O)n(Cc2ccccc2Cl)c(O)c1/C=C1/C=CC=N1` gave EBV gp42 block 58*, LANA DNA inh 1, LANA-H2B inh 0, GLD-1 TGE inh -20, Keap1 Nrf2 FP -1 and E coli Lon inh -40.
Screening COCC(C)OC(=O)c1c(N)n(Cc2ccco2)c2nc3ccccc3nc12 (stereo not given) returned EBV gp42 block 0, LANA DNA inh 3, LANA-H2B inh 2, GLD-1 TGE inh 39*, Keap1 Nrf2 FP -1 and E coli Lon inh -5.
For CCOc1ccc(-n2c(O)c(C=Nc3ccc(N(CC)CC)cc3)c(=O)[nH]c2=O)cc1 the results were EBV gp42 block 82*, LANA DNA inh 5, LANA-H2B inh 2, GLD-1 TGE inh 0, Keap1 Nrf2 FP -5 and E coli Lon inh 1.
Screening CN(C)C=C1C(=O)N(C2CCCCC2)C(=O)N(C2CCCCC2)C1=O returned EBV gp42 block -18, LANA DNA inh 1, LANA-H2B inh 0, GLD-1 TGE inh -14, Keap1 Nrf2 FP -3 and E coli Lon inh 5.
Screening CCOC(=O)[C@@]1(C#N)C(c2ccc(Cl)c(Cl)c2)[C@H](C(N)=O)N2C=C(C(C)=O)C=C[C@H]21 (stereo not given in full) returned EBV gp42 block 102*, LANA DNA inh 2, LANA-H2B inh 3, GLD-1 TGE inh 5, Keap1 Nrf2 FP -1 and E coli Lon inh -27.

Screens as filed in PubChem BioAssay.
